Values joined by “and” are separate entries in the source; they are usually repeats but may differ in a detail not shown here. Equal entries are not always repeated. Results filed as inconclusive are left out. Entries that show only a call come without a potency. A structure can be active in one record and inactive in another. Active and inactive are the calls of the source. The call rests on the fitted dose curve.
experiment: Nuclear factor erythroid 2-related factor 2/antioxidant responsive element (Nrf2/ARE) small molecule agonists: luciferase reporter gene qHTS assay in human keratinocytes (AID 1919969); conditions: KeratinoSens HaCaT ARE-luciferase, luminescence, 24 h; series mostly up to 92.4 µM; further: nearly all actives have a fitted effect of over 35% in size
Source text: National Center for Advancing Translational Sciences [NCATS]
Division of Preclinical Innovation [DPI]
U.S. Environmental Protection Agency [EPA]
National Institutes of Environmental Health Sciences [NIEHS]
National Toxicology Program [NTP]
U.S. Food and Drug Administration [FDA]
Oxidative stress has been implicated in the pathogenesis of a variety of diseases ranging from cancer to neurodegeneration. The antioxidant response element (ARE) signaling pathway plays an important role in the amelioration of oxidative stress. The KeratinoSens (Givaudan, Switzerland) is an in vitro test method which quantifies luciferase induction as a measure of activation of Keap1-Nrf2-antioxidationt/electrophile response element (ARE) dependant pathway in HaCaT human keratinocytes stably transfected with a selectable plasmid. The KeratinoSens assay is a cell-based assay with a reporter cell line to detect potential skin sensitizers by their ability to induce the Nrf2/ARE-response. The activation of the report gene under culture conditions can be detected by ONE-Glo Luciferase Assay System (Promega, Madison, WI). This cell line has been used to screen the Tox21 10K compound library to identify agonists that induce oxidative stress. The cytotoxicity of the Tox21 compound library against the KS-ARE cell line was tested in parallel by measuring the cell viability using CellTiter- Fluor assay system (Promega, Madison, WI) in the same wells.
HaCaT derived cell line KeratinoSens were dispensed at 1,500 cells/5uL/well in 1536-well white wall/solid bottom plates using a Multidrop Combi (ThermoFisher Scientific, Waltham, MA) dispenser. After the assay plates were incubated at 37 C/5% CO2 for 5 h, 23 nL of compounds dissolved in DMSO, positive controls or DMSO only was transferred to the assay plate by a pintool workstation (Kalypsys, San Diego, CA). The plates were incubated at 37 C/5% CO2 for 23 h, followed by addition of 1uL/well of CellTiter-Fluor reagent into the assay plates using a Flying Reagent Dispenser (Aurora Discovery, San Diego, CA) for cell viability readout that measures cytotoxicity. After 1 h incubation at 37 C/5% CO2 the fluorescence intensity was measured using a ViewLux (PerkinElmer, Shelton, CT) plate reader. Then 4uL/well of One-Glo were added using a Flying Reagent Dispenser. After the plates were incubated at room temperature for 30 min, the luminescence intensity in the assay plates was measured using ViewLux plate reader.
Potency means the concentration at half of the fitted maximal effect.

SMILES | Potency
O=NN1CCOCC1 | inactive
CCOP(=S)(OCC)Oc1cc(C)nc(C(C)C)n1 | inactive
C=CCO | inactive
Nc1cccc(Cl)c1 | inactive
NCCc1ccc(O)cc1 | 29.8 µM (active)
CC[C@H](N)c1ccccc1 | inactive
CCOc1cc(C=O)ccc1O | inactive
Cc1cc(-c2cc(C)c(N)c(C)c2)cc(C)c1N | inactive
COc1ccc(C(O)(c2cncnc2)C2CC2)cc1 (stereo not given) | inactive
COS(=O)(=O)OC | inactive
COC(=O)NS(=O)(=O)c1ccc(N)cc1 | inactive
C=CCc1ccc(OC)cc1 | inactive
O=P1(NCCCl)OCCCN1CCCl (stereo not given) | inactive
CCOP(=S)(OCC)Oc1ccc2c(C)c(Cl)c(=O)oc2c1 | inactive and 10.6 µM (active)
COc1ccc2c3c1O[C@H]1[C@@H](O)C=C[C@H]4[C@@H](C2)N(C)CC[C@@]341 | 23.9 µM (active) and inactive
O=C(Cl)CCl | inactive
O=[N+]([O-])c1ccc(Cl)cc1 | inactive
CC1(C)Cc2cccc(O)c2O1 | inactive
CN(C)CCc1c[nH]c2cccc(OP(=O)(O)O)c12 | inactive
C#CC(C)(C)NC(=O)c1cc(Cl)cc(Cl)c1 | inactive

SMILES | Potency
Cc1ncc(CNC(=O)N(CCCl)N=O)c(N)n1 | inactive
O=C1C(Cl)=C(Cl)C(=O)c2ccccc21 | 5.46 µM (active) and 8.63 µM (active)
COS(=O)(=O)c1ccc(C)cc1 | inactive
Cc1cccc(N)c1C | inactive
c1ccc(N=NNc2ccccc2)cc1 | 28.3 µM (active) and 61.1 µM (active)
CCC(C)C(C)(COC(N)=O)COC(N)=O (stereo not given) | inactive
COc1cc(-c2ccc(N)c(OC)c2)ccc1N | inactive
CCCC[n+]1ccc(C)cc1 | inactive
c1ccc(N2CCNCC2)cc1 | inactive
C[N+](C)(C)CC(=O)[O-] | inactive
CCOP(=S)(OCC)Oc1cnc2ccccc2n1 | inactive
Clc1ccc(C(c2ccc(Cl)cc2)C(Cl)(Cl)Cl)cc1 | inactive
CCOC(=O)C1(c2ccccc2)CCN(CCC(C#N)(c2ccccc2)c2ccccc2)CC1 | inactive
C[Si](Cn1cncn1)(c1ccc(F)cc1)c1ccc(F)cc1 | inactive
O=C(O)C(Cl)(Cl)Br | inactive
CCCCCCCCCCCC[N+](C)(C)CCOc1ccccc1 | inactive
CCCCCCCCCCCCCCCC[n+]1ccccc1 | inactive
C=CC1(C)OC(=O)N(c2cc(Cl)cc(Cl)c2)C1=O (stereo not given) | 68.2 µM (active) and inactive
S=C=S | inactive
CNC(=O)O/N=C/C(C)(C)SC | inactive
